Experimental findings from PubChem BioAssay (NCI) are described below.

About 83,000 compounds went through this panel and 20% of them were active in at least one assay; those are over-represented in the sample as a whole.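 The test compound was applied at a single concentration to cells in 96-well plates for 48 hours, and percent growth was recorded.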 A number with no mark means an inactive call. Calls of active or inactive are those of the source.

In the experiment the test system is A549/ATCC NSCLC. As to the kind of experiment: NCI-60 one-dose screen, 48 h (100 = growth as untreated, 0 = no growth, -100 = all killed). As to conditions: 10 µM unless noted. The method, then:
Growth inhibition of the A549/ATCC human Non-Small Cell Lung tumor cell line is measured as a screen for anti-cancer activity. Cells are grown in 96 well plates and exposed to the test compound for 48 hours. Compounds are tested at a single concentration, which is 10^-5 M for most compounds. The reported endpoint is percent growth (GI% or GIPRCNT), where numbers from 0 - 100% represent growth inhibition, and numbers from -100% - 0 represent cell death. For example, a value of 40 represents 60% growth inhibition. A value of 0 means no net growth occurred over the course of the experiment. A value of -40 indicates 40% of cells at the beginning of the experiment died by the end of the experiment. A value of -100 means all cells are dead at the end of the experiment.
NCI-60 Human Tumor Cell Lines Screen was performed using the standard one-dose NCI protocol, which is described in more detail at https://dtp.cancer.gov/discovery_development/nci-60/default.htm.
Compounds with GIPRCNT values below 10 were considered active. Activity score was based on GIPRCNT using the following formula: […]
Score is 0 for GIPRCNT values of 100 or above, 50 for GIPRCNT values of 0, and 100 for GIPRCNT values of -100.
Take `O=C(O)c1c(=O)cccc2ssc12`: the growth was -51% (active). Under `C=CC(=O)Nc1cccc(-c2nc(SC)nc(Nc3ccccc3OC)c2C#N)c1` stands -6.83% (active). Under `O=c1cc(CSc2nnc(SCc3cc(=O)oc4c3ccc3ccccc34)o2)c2ccc3ccccc3c2o1` stands 89.3%; under `CN(C)c1ccc(N=Nc2ccccn2)c(O)c1`, 11.8%. As for `CNC(=O)c1cc(Oc2ccc(NC(=O)Nc3ccc(Cl)c(OC(F)(F)F)c3)c(F)c2)ccn1`, the figure is 24.7%; as for `CCCCn1c(-c2ccc(C(=O)O/N=C(\N)c3ccc4c(c3)OCO4)cc2)nc(-c2ccccc2)c1-c1ccccc1`, 15.7%; as for `Cc1nc2c3c(-c4ccccc4)c(-c4ccccc4)oc3ncn2n1`, 101%.

With `O=C(N/N=C/c1c[nH]c2ccccc12)c1cc(-c2ccccc2)on1`, the growth is 96.7%. As for `Cc1nc2ccccc2n1C(=O)C[C@@H]1NC(=S)NC1=O`, the figure is 93.1%. As for `O=C(C(=O)c1ccc2c(c1)OCO2)c1ccc2c(c1)OCO2`, the growth was 99.1%.

Take `COc1cc(/C=C/C(=O)Nc2cccnc2Nc2ccc(F)cc2)cc(OC)c1OC`: the growth is 70.1%. `Nc1ccc(-c2cc3c(NCc4ccccc4)ncnc3s2)cc1`: the growth was 70.9%. As for `NC(=O)c1cc(Cl)ccc1NC(=O)/C=C/c1ccccc1`, the figure is 17.8%. As for `CCCCCCCCCCCCC[N+](C)(C)Cc1ccccc1`, the figure is 40.5%; as for `COc1cccc(-c2nc3sccn3c2-c2ccnc(NCCCNS(=O)(=O)c3c(Cl)cccc3Cl)c2)c1`, 60.3%; as for `COc1ccc(-c2nc3ccc(-c4nc5ccc(N6CCN(C)CC6)cc5[nH]4)cc3[nH]2)cc1OC`, 96.1%. For `COc1cccc(-c2nn(C(C)(C)C)cc2-c2ccnc(NCCCNS(=O)(=O)c3ccc(C)cc3)c2)c1`, the growth was 103%. Regarding `O=C1OC(c2ccccc2)C(O)=C1c1ccccc1` (stereo not given), the growth was 86.6%. As for `O=CNc1ccc2c(c1)Cc1cccc(NC=O)c1-2`, the figure is 85.6%. As for `COc1ccc(-c2nc(SCC(=O)Nc3ccc(C(=O)/C=C/c4ccc(Cl)cc4)cc3)[nH]c(=O)c2C#N)cc1`, the figure is 101%; as for `Cc1cc(Nc2ccc(C)c(Cl)c2)n2nc(C(F)(F)F)nc2n1`, 42.5%; as for `O=C(/C=C/c1ccc(C(F)(F)F)cc1)Nc1ccc(C=C2c3ccccc3C(=O)c3ccccc32)cc1`, 44.6%. As to `COc1ccc(-c2nc3ccc(-c4nc5ccc(N6CCN(c7ccncc7)CC6)cc5[nH]4)cc3[nH]2)cc1OC`, the growth was 80.7%.

For `O=C(N/N=C/c1ccccc1O)c1ccccc1Nc1ccnc(C(F)(F)F)c1`, the growth was 10.4%. As for `Brc1ccc(-c2csc(Nc3ccccn3)n2)cc1`, the figure is 91.3%. As for `CC1=C[C@H]2c3c(c(O)c(O)c4oc5c(C)cccc5c(=O)c34)[C@H](c3cc(O)c(O)c4oc5c(C)cccc5c(=O)c34)[C@H]2C(C)(C)C1`, the figure is 11.9%; as for `COc1ccc(-c2cc(C(=O)N=Nc3c(O)[nH]c4ccc(Br)cc34)no2)cc1`, 103%.

Take `CCNc1ncnc2c1cnn2C1CCCO1` (stereo not given): the growth is 95.4%. As for `C/C1=C\CC[C@@]2(C)O[C@H]2[C@H]2OC(=O)C(CN3CCN(CC4C(=O)O[C@H]5[C@H]4CC/C(C)=C/CC[C@@]4(C)O[C@@H]54)CC3)[C@@H]2CC1` (stereo not given in full), the figure is 93.5%; as for `CCCCn1c(-c2ccc(C(=O)O/N=C(\N)c3ccc4ccccc4c3)cc2)nc(-c2ccccc2)c1-c1ccccc1`, 42%. As for `COc1ccc(/C=C2\Oc3cc(OCCCCN4CCCC4)ccc3C2=O)cc1`, the figure is 79.3%. Under `CCc1nc(N)nc(N)c1C#CC(C)c1cc(-c2ccnc(C)c2)c2oc(C)nc2c1` (stereo not given) stands 3.87% (active); under `NC(N)=N/N=C(/c1ccccc1)c1ccc(F)cc1`, -15.1% (active).

Regarding `O=C1C=CC(=O)N1c1ccc2c(c1)Cc1cc(F)ccc1-2`, the growth is 97.9%.

With `CC1=NN(c2nc(-c3ccc(Cl)cc3)c(C#N)c(N3CCOCC3)n2)C(=O)C1`, the growth is 101%. As for `COc1cc(/C=C/C(=O)c2cccnc2Nc2ccc(F)cc2)cc(OC)c1OC`, the figure is 32.9%. As for `CCCCCCN(CCCCCC)CCC(O)c1ccc2ccccc2c1` (stereo not given), the figure is 74.5%.

With `C[n+]1ccccc1/C=C/c1ccc2cccc(O)c2n1`, the growth is 9.6% (active). Under `Cc1cc(C)c2nc3nc(C)cc(C)c3c(N)c2c1` stands 19.9%; under `O=C1c2cc3c(cc2-c2c1c1ccc(F)cc1c(=O)n2C[C@H](O)[C@@H](O)[C@H](O)CO)OCO3`, -33.7% (active).
